According to article PMC4336329 (PLoS ONE, 2015):
The whole screen tested about 310,000 compounds, of which about 14,000 (4.5%) showed an effect of 50% or more. The effect is printed as a negative number. This excerpt belongs to a sample that is enriched for strong results.

target: human ether-à-go-go-related gene (hERG) potassium channel (human, UniProt Q12809); test: primary screen, population patch clamp on CHO cells stably expressing hERG; higher = less effect of the substance
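Also: peak tail current of the secondary pulse compared with the same well before compound.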

human ether-à-go-go-related gene (hERG) potassium channel, sequence (Q12809 whole entry, looked up): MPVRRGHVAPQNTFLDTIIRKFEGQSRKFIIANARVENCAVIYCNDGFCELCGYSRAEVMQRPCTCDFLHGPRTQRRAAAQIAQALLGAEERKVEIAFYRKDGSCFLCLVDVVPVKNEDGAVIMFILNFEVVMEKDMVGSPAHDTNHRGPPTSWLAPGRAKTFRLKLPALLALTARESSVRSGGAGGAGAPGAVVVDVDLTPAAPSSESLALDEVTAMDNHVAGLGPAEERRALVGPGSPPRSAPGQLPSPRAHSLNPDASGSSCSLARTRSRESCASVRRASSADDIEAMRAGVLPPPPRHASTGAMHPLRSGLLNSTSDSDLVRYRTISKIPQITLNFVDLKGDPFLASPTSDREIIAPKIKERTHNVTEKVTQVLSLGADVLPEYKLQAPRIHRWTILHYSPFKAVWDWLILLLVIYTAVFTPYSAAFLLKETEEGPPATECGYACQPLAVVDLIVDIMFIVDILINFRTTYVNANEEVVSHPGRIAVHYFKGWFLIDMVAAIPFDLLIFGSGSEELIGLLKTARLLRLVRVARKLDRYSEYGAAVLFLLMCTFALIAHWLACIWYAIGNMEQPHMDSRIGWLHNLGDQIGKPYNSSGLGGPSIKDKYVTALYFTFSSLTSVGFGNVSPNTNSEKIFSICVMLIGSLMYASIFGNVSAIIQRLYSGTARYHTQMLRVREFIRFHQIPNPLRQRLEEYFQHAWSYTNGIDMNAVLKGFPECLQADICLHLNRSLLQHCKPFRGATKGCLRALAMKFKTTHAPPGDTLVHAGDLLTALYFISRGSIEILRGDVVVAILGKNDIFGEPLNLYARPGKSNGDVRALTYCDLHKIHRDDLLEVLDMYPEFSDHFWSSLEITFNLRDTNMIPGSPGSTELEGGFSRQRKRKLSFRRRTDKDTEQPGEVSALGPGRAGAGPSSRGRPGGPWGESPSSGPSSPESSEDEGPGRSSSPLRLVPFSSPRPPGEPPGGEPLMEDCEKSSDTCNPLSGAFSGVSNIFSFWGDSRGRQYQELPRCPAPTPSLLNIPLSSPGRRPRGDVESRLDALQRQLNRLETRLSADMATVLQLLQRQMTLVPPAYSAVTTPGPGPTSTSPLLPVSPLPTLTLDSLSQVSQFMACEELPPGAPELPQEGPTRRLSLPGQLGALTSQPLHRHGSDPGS

Structure (SMILES)	hERG current change (%, negative = inhibition) at 10uM [%]
CCC(C)(C)n1nnnc1C(c1ccc2ncccc2c1)N1CCCC(C)C1 (centres unmarked)	-13.6
Cc1cc(NC(=O)c2c([N+](=O)[O-])cnn2C)no1	14.2
CC(C)C(c1nnnn1Cc1ccc2c(c1)OCO2)N1CCN(c2ccccc2)CC1 (centres unmarked)	23.1
CN(C)C=O.O=C(Nc1cccc(S(=O)(=O)NC2=NCCCCC2)c1)c1cc(-c2ccco2)nc2ccccc12	19.7
O=C(/C(=C/c1ccccc1Cl)c1ccccc1)N1CCOCC1	-3.84
Cc1cc(C)n2nc(SCC(=O)N/N=C/c3ccccn3)nc2n1	3.74
CCOC(=O)c1c(C)[nH]c(C)c1C(=O)COC(=O)C1CCCN1S(=O)(=O)c1ccccc1F (centres unmarked)	-2.63
O=C(Nc1ccn(Cc2c(F)c(F)cc(F)c2F)n1)c1ccc(COc2cc(Cl)ccc2Cl)o1	6.83
CCCN(CCC)CC(O)CN(c1cc([N+](=O)[O-])ccc1OC)S(=O)(=O)c1ccccc1.Cl (centres unmarked)	-60.4
CCN(CC)C(=O)CSc1nc2c(sc(=S)n2CC)c(=O)n1-c1ccccc1	-66.9
COc1ccc(-c2cn(-c3ccccc3)c(=S)[nH]2)cc1OC	16.1
COc1ccc(CN2CCC(C(=O)c3ccc(F)cc3)CC2)cc1	-78.4
O=C(COC(=O)c1ccccc1C(=O)c1ccccc1)NCCc1ccccc1	-64.8
CN1CCN(c2nc(-c3ccccc3O)nc3ccccc23)CC1	9.47
Cc1ccc2c(c1)N(C(=O)CCC(=O)NC1CCN(Cc3ccccc3)CC1)CC(C)O2 (centres unmarked)	-67.1
Cc1ccc(NC(=O)/C(=C\c2ccccc2)NC(=O)/C=C/c2ccccc2)cc1	-12.9
O=C(Nc1nc2ccccc2s1)C1CCN(S(=O)(=O)c2cc([N+](=O)[O-])ccc2Cl)CC1	10.4
COC(=O)c1[nH]c2ccc(Cl)cc2c1NC(=O)CN1CCC(C(N)=O)CC1	-2.26
O=C(c1ccc(OC2CCN(Cc3ccc(F)cc3)CC2)cc1)N1CCCC1	-24

Structure (SMILES)	hERG current change (%, negative = inhibition) at 10uM [%]
CCOC(=O)N1CCN(CC(O)COC2CC(C)CCC2C(C)C)CC1.Cl (centres unmarked)	-33.1
CCNC(=S)NC1CC2CCCC(C1)N2Cc1ccc(C)cc1 (centres unmarked)	-48.1
O=C(CCC1CCCCC1)NCc1ccccn1	-10.8
CC1(C)CC(=O)C(CC(=O)N2CCC(Cc3ccccc3)CC2)C(=O)C1	34.8
COc1ccc(-c2noc(CCC(=O)NCCc3cccc(C)c3)n2)cc1	-0.562
CCC(NC(=O)C1CCC1)c1ccccc1 (centres unmarked)	12.6
c1ccc2oc(-c3[nH]ncc3CN3CCC(N4CCSCC4)CC3)cc2c1	-61.9
CCOC(=O)C1=C(C)N(c2ccc(Cl)cc2)C(=O)NC1c1cccc([N+](=O)[O-])c1 (centres unmarked)	-24.8
Cn1c(SCC(=O)N/N=C/c2ccco2)nc2ccccc21	-2.38
Cc1ccc2cc(C=C(C#N)C#N)c(N3CCCCC3)nc2c1	15.3
COc1ccc(CNC(=S)Nc2ccc3nc(N4CCN(C)CC4)cc(C)c3c2)cc1	-51.1
CN(C)CCNC(=O)NC(=O)c1ccc(Cl)cc1	-14.7
CCN1CCN(c2ccc(S(=O)(=O)N3CCCCC3)cc2NC(=O)c2ccc([N+](=O)[O-])s2)CC1	-80.6
O=C(O)[C@H](Cc1ccccc1)NC(=O)N1CCOCC1	-7.49
Cc1ccc2nc(C(C)O)[nH]c2c1 (centres unmarked)	17.3
CC(=O)c1ccc(N2CCN(C(=O)c3cc(-c4ccc5c(c4)OCO5)nc4ccccc34)CC2)cc1	2.88
O=C1CC(=O)N(CCc2ccc(F)cc2)C(=O)N1	9.33
COCc1cc(C)n(CC(=O)NCC2CCCO2)c(=O)c1C#N (centres unmarked)	12
CC(=O)c1ccc(S(=O)(=O)N2CCN(C(=O)c3ccc(-n4cncn4)c([N+](=O)[O-])c3)CC2)cc1	-19.7

Structure (SMILES)	hERG current change (%, negative = inhibition) at 10uM [%]
COc1ccc(C(=O)Nc2cc(Cl)ccc2Cl)c(OC)n1	-5.79
CSc1ccccc1OCc1cc(C(=O)N2CCSCC2)no1	0.366
O=c1c2c(-c3cccs3)csc2ncn1-c1ccccc1	-28.3
O=C(CCCSc1nc2ccccc2[nH]1)N1CCN(c2ccccc2)CC1	-60.2
O=C(CN(C(=O)CCC(=O)Nc1ccccn1)c1cccc(F)c1)NCc1ccc(F)cc1	-4.26
CN(C(=O)CSc1nnc(-c2ccccc2)o1)c1c(N)n(Cc2ccccc2)c(=O)[nH]c1=O	12
CCOc1ccccc1OCCNC1CCCC1	8.26
Cc1cc(N2CCN(c3nnnn3-c3ccccc3)CC2)n2ncnc2n1	-60.2
Cn1cc(CCNCc2cn[nH]c2-c2ccc(-c3ccccc3)cc2)cn1	-64.8
COc1cc(OC)cc(C(=O)NCCSc2c[nH]c3ccccc23)c1	-17.1
CCOC(=O)c1cnn(CCOC(=O)C(C)(C)C)c1NC(=O)C(C)(C)C	12.8
CCCCC(=O)NC1(C(F)(F)F)NC(=O)N(C)C1=O (centres unmarked)	11.3
Cc1ccc(-c2cc(-c3ccc(C)cc3)[n+](-c3ccccc3)c(-c3ccc(C)cc3)c2)cc1.[O-][Cl+3]([O-])([O-])[O-]	-80.2
COc1ccc(NC(=O)CN2C3CCC2CC(O)(c2cccnc2)C3)cc1OC (centres unmarked)	0.385
CCCc1cc(=O)oc2cc(OCc3cc(OC)c(OC)c(OC)c3)c(Cl)cc12	17.4
CC(C)Oc1cccc(C(=O)C2CCCN(S(=O)(=O)C(C)C)C2)c1 (centres unmarked)	-21.7
O=C(CN1CCN(S(=O)(=O)c2ccccc2)CC1)Nc1cccc(C(F)(F)F)c1	-56.2
Cc1c(C(=O)NCc2cccnc2)sc2nc(-c3ccc(F)cc3)cn12	-40.4
